According to the supplement of paper PMC6555819:

What follows are sequences tested on VDR homodimer (NR concentration 270 nM) (assay: PBM binding z-score (relative to random genomic background probes); higher = stronger binding; sequences stand for … in GC…GCGATTGACAGCGTAGAATGAAGG).
Method in brief: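 Custom Agilent 4×180K protein-binding microarrays carried double-stranded probes, each with a 34-nt variable region. These regions held direct-repeat seeds, single-nucleotide variants, half-site ablations and random human genomic background sequences. Ligand-free nuclear receptor dimers were incubated on the arrays for 1 h, antibodies against each partner (one per run) detected binding, and scanned fluorescence was regression-normalized. Binding z-scores take the random background probes as reference.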

Row | Sequence | PBM binding z-score
1 | TCTCGGAGGACACGAAAGGCCAGAGCTCGACATC | -0.482
2 | TGTCAAAGTTCAAAGGTAACGGAAGTATCCACAC | 4.06
3 | GCTGCTAGATCAGGTTGGTCAGCTAACGGGTACG | 0.19
4 | TCATATAGGTAAATCCTAGGTGAAAGTCCGATCT | -0.253
5 | GCTTACGGGTCAAAGGCTATAGCATGAATAGAAT | 0.708
6 | TCAAGTAGGTTAGGGGCATTCAGAATGGCGTCGA | 1.48
7 | ATCTCAAGGTAACAAGTTCAGTGAAAGAGAGGAC | 2.9
8 | CCGACTGGGGCAGAAAGGTTACTATACCATCCGG | -0.181
9 | CTCGAAAGGTCGTGCTCAGGTGCGTATACCAAAC | 1.45
10 | CCGACTGGGGCATAAGGGTACCATAAGCCAGCCC | -0.543
11 | TGTCAAAGTTGAAAGGTAACGTAAGTATCCACAC | -0.281
12 | TCGAGTAGGTAAGGGGCATTCAGAATGGCGTCGA | 0.178
13 | CCTACTGGGCCATTCAGAGGTCATTGGTCATATG | 3.34
14 | CAAACTAGGTCAAAGTCAAAGTCGGTTTGTGCCA | 1.05
15 | CAAACTAGGTCAAGAGGTCAACGTCCGCTTCCCG | 3.84
16 | CATACAGGGTCAGCTAGGCCAGAGTCGGGACGGC | 1.31
17 | GCTTGTATATCAAGGTTAAGAAAGACTAAGCTAA | -0.0299
18 | ATATGTAGGTTAGCGGGTCATTCAGTTTGCGCAT | 2.76
19 | CGTCCAAGGTCGATGCTAGGTCAGTGAAAGCATT | 1.09
20 | GCAGACAGGTGAAACGCAGGTTACTCAGGGTGGC | -0.446
21 | CGTCCAAGGTCATAGTAGGTCAGTGAAGACAGAT | 3.93
22 | ATCTCTAGGTAAGACTCAGTTCTGTGAAGAACGC | 0.278
